Results on 61 compounds are retold here after PubChem BioAssay AID504690 (Sanford-Burnham Center for Chemical Genomics, 2011).

About 2,700 (0.77%) of roughly 350,000 compounds were called active. This is one part of a sample in which actives are shown more often than they occur.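 How the source made its calls: active means inhibition reaching at least a set limit at 20 µM in the primary screen (cut at about 59% in these data); inactive means the rest.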

This assay has as its system glucose-6-phosphate dehydrogenase-6-phosphogluconolactonase (Plasmodium falciparum 3D7). In words: PfG6PD enzyme inhibitors, primary screen, biochemical, fluorescence intensity, uHTS (AID 504690).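 Further: 0% = DMSO wells with substrate and 100% = DMSO wells lacking glucose-6-phosphate.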 The settings on record: PfGluPho enzyme, NADPH resazurin-diaphorase fluorescence; at 20 µM; active compounds read high. A general note: The colour change of resazurin is a common sign of viable cells or microbes.
For `O=c1oc2ccccc2cc1-c1cn(-c2ccccc2)c(=S)[nH]1`, the inhibition was 64% (active).

As to `O=C(CSc1nnc(SCc2ccc(F)cc2)s1)Nc1ccc(C(=O)O)cc1`, the inhibition is -15.7% (inactive).

In the case of `Nc1cccc2c1C(=O)N(Cc1nnc(-c3ccccc3Br)o1)C2=O`, the inhibition was -11.2% (inactive).

As to `CNC(=O)c1sc(Nc2ccc(OCc3ccccc3)cc2)nc1C`, the inhibition is 19.4% (inactive).

For the compound `O=C1/C(=C\c2cccnc2)CN(Cc2ccccc2)C/C1=C\c1cccnc1`, the inhibition is 20.5% (inactive).

`Cc1nn(-c2ccccc2)c(Cl)c1/C=C/C(=O)c1ccc(O)cc1`: the inhibition is -22.8% (inactive).

As for `COCCNC(=O)Nc1ccc2nc(-c3ccco3)c(-c3ccco3)nc2c1`, the inhibition is 66.8% (active).

With `CCOc1c2ccc(C(=O)NC3CCCc4ccccc43)cc2nn1CC` (stereo unspecified), the inhibition is 0.09% (inactive).

`CCC1=NN(C(=O)Cc2ccc([N+](=O)[O-])cc2)C(O)(c2ccc(Br)cc2)C1` (stereo unspecified): the inhibition was -3.74% (inactive).

Turning to `COc1ccccc1C(=O)N1CCNC(=O)C1CC(=O)Nc1ccc(Cl)cc1` (stereo unspecified), the inhibition is -0.83% (inactive).

For the compound `COc1cccc(C(=O)Nc2ccc3nc4n(c(=O)c3c2)CCCCC4)c1`, the inhibition was 20% (inactive).

Consider `CCCCSc1nc2c(c(=O)n1CC)SC(C)C2` (stereo unspecified), for which the inhibition is -22.8% (inactive).

Turning to `CCOC(=O)C1CCCN(CCSc2ccc(C)cc2)C1` (stereo unspecified), the inhibition is -1.97% (inactive).

Regarding `CCOc1ccccc1/C=N/NC(=O)CNC(=O)COc1ccccc1`, the inhibition was 120% (active).

Turning to `CC1=CC(C)(C)Nc2ccc(OC(=O)C(Cc3ccccc3)N3C(=O)C4CCCCC4C3=O)cc21` (stereo unspecified), the inhibition was 38.3% (inactive).

With `COCCNC(=O)CSc1nc(N)c(NC(=O)c2ccco2)c(=O)[nH]1`, the inhibition was 3.96% (inactive).

For the compound `CCc1nonc1NC(=O)c1oc2ccc(Cl)cc2c1C`, the inhibition was -9.82% (inactive).

Regarding `COc1cc(OC)c(C(=O)Nc2ccccc2-c2ccccc2)cc1OC`, the inhibition is 6.28% (inactive).

Consider `COCCNC(=S)Nc1cc(S(=O)(=O)N2CCOCC2)ccc1N1CCCCC1`, for which the inhibition was 76.4% (active).

With `Cc1ccccc1-c1cc(C(=O)NCc2cccs2)n(CC2CC(c3cccnc3)=NO2)n1` (stereo unspecified), the inhibition was 1.18% (inactive).

For `Cc1ccc(-n2c(C)cc(C(=O)CSc3nnc4ccccn34)c2C)cc1`, the inhibition is 26.1% (inactive).

Turning to `C=CCCC(=O)N1C[C@H]2CON(C)[C@H]2C[C@H]1c1cccc(Nc2ccccc2)c1`, the inhibition was 21.3% (inactive).

Regarding `COc1ccc2[nH]c(=O)c(CNc3ccc(C)c(C)c3)cc2c1`, the inhibition is 41% (inactive).

On to `CC(=O)Nc1ccc(CC#N)cc1`, for which the inhibition is -8.66% (inactive).

For the compound `O=C(NC12CC3CC(CC(C3)C1)C2)N1CCCC(CO)C1` (stereo unspecified), the inhibition was -9.02% (inactive).

For `Cc1ccc(CSCCNC(=O)CN(c2ccc(F)cc2)S(C)(=O)=O)cc1`, the inhibition is -11.7% (inactive).

With `Cc1ccc(S(=O)(=O)N2C[C@@H](C)[C@]3(C2)[C@H](O)[C@H](OC(=O)NCc2ccccc2)C[C@H]2C(=O)N(c4ccccc4)C(=O)[C@H]23)cc1`, the inhibition was 24.5% (inactive).

Take `Cc1ccc(Cc2c(-c3ccc(C)cc3)nc3c4ccccc4ccn23)cc1`: the inhibition was 31.4% (inactive).

Regarding `COc1ccccc1OCCC(=O)OCC(=O)NCc1ccccc1`, the inhibition was 9.79% (inactive).

With `O=C(Nc1cccc(Cl)c1)c1cc(S(=O)(=O)N2CCCCC2)c[nH]1`, the inhibition was -8.02% (inactive).

Turning to `COc1ccccc1-n1c(=S)[nH]c2c(sc(=S)n2-c2ccc(C)cc2C)c1=O`, the inhibition was 78.9% (active).

On to `CCOC(=O)[C@@H]1[C@H]2COc3ccc(Br)cc3[C@H]2N2C(=O)N(c3ccc(Cl)cc3)C(=O)[C@@]12C`, for which the inhibition was 9.82% (inactive).

Consider `COc1cccc(C(=O)Nc2nnc(S(=O)(=O)N3CCCCC3)s2)c1`, for which the inhibition was 112% (active).

On to `COc1ccc(Cl)cc1NC(=O)COc1ccc2c(c1)OCO2`, for which the inhibition was -7.15% (inactive).

As to `Cc1cc(-c2n[nH]c(=S)n2/N=C/C(Br)=C/c2ccccc2)n[nH]1`, the inhibition was 23.4% (inactive).

For the compound `CN(C)c1nccc(NCc2ccccc2)c1C#N`, the inhibition is -1.06% (inactive).

As to `Cc1ccc(-c2cn3cc(C)ccc3n2)cc1`, the inhibition was 104% (active).

With `Nc1ccc(-c2nnc(-c3ccc(-c4ccccc4)cc3)o2)cc1`, the inhibition was 64% (active).

With `O=C(NC1CCCC1)C(c1ccc(Cl)cc1)N(C(=O)c1csnn1)C1CC1` (stereo unspecified), the inhibition was -0.62% (inactive).

For `CCCN(CCC)C(=O)C1c2ccccc2Oc2ccccc21`, the inhibition is -24.1% (inactive).

As to `O/N=C(\c1ccc2c(c1)OCCO2)C1CCCCC1`, the inhibition was -2.41% (inactive).

As to `CCOC(OCC)c1ccc(/C=C\c2nccc(N)n2)cc1`, the inhibition is 5.93% (inactive).

For the compound `CC(NC(=S)Nc1ccc(S(N)(=O)=O)cc1)c1ccc2c(c1)OCO2` (stereo unspecified), the inhibition was -1.17% (inactive).

In the case of `C/C(=N/NC(=O)C1COc2ccccc2O1)c1ccco1` (stereo unspecified), the inhibition is -17.2% (inactive).

Turning to `CSc1n[nH]c(=S)n1N`, the inhibition was 65.2% (active).

Consider `COc1ccc(Nc2ccc3ccccc3c2)cc1`, for which the inhibition is 53.2% (inactive).

For `COC(=O)C1(CCSC)NC(c2ccc(OC)cc2OC)C2C(=O)N(c3cccc(C(C)=O)c3)C(=O)C21` (stereo unspecified), the inhibition is -2.47% (inactive).

`O=S(=O)(NC1CC1)c1ccc(F)c(F)c1`: the inhibition is 1.75% (inactive).

For `CCN(CC)c1ccc(C(=O)c2cnc(/N=C/N(C)C)s2)cc1`, the inhibition is 11.6% (inactive).

Consider `CCn1c(SCC(=O)Nc2sc(C)c(C)c2C#N)nnc1C1CC1`, for which the inhibition was 13.8% (inactive).

On to `COc1ccccc1CNC(=O)COn1nnc2ccc(S(=O)(=O)N3CCOCC3)cc21`, for which the inhibition was -5.31% (inactive).

As to `OCCN1CCN(C(=S)c2ccc(-c3ccccc3)cc2)CC1`, the inhibition is 66.4% (active).

In the case of `Cn1c(-c2ccc(F)cc2)cc2onc(-c3ccccc3Cl)c2c1=O`, the inhibition is 4.14% (inactive).

Turning to `CC[C@@H](C)[C@@H]1CN([C@@H](C)CN2CCC[C@H]2CN2C(N)=NC[C@H]2C(C)C)C(=N)N1CCc1ccc(Cl)c(Cl)c1`, the inhibition was -10.9% (inactive).

For the compound `O=C(Cn1nc(C(=O)O)c2ccccc2c1=O)Nc1ccc(F)cc1`, the inhibition is -5.5% (inactive).

Turning to `Cc1cccn2c(CNCC(C)Oc3cccnc3)c(C(=O)N3CCOCC3)nc12` (stereo unspecified), the inhibition is 9.53% (inactive).

Regarding `NS(=O)(=O)c1ccc(CNC(=O)c2cc(S(=O)(=O)N3CCOCC3)ccc2N2CCCC2)cc1`, the inhibition was 2.61% (inactive).

`CN1CCN(NC(=O)c2ccc(S(=O)(=O)N3CCCCCC3)cc2)CC1`: the inhibition is 5.23% (inactive).

In the case of `Cc1noc(C)c1C(=O)OC(C)C(=O)Nc1ccc2c(c1)OCO2` (stereo unspecified), the inhibition was 7.92% (inactive).

`CC(C)C(c1nnnn1C1CCCC1)N1CCN(c2ccccc2F)CC1` (stereo unspecified): the inhibition was 1.8% (inactive).

Consider `Clc1ccc2c(c1)C1=C(C(c3ccncc3)O2)C(c2ccc(Br)cc2)n2ncnc2N1` (stereo unspecified), for which the inhibition is 78.5% (active).

In general, inhibition refers to the relative decrease from the control value, in per cent.
